PubChem BioAssay (Tox21)
Records with an inconclusive call do not appear. Activity calls are given as the source filed them. Unless noted, the call rests on the fitted dose curve.

Assays:
[1] = Nuclear factor erythroid 2-related factor 2/antioxidant responsive element (Nrf2/ARE) small molecule agonists: qHTS cell viability counter screen in human keratinocytes (AID 1919968; active means well fitted curve in the direction sought with a large enough effect in the repeat runs; an effect the other way counts as inactive or inconclusive; further: nearly all actives have a fitted effect of over 55% in size; further: potency means the concentration at half of the fitted maximal effect)
Outline: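 Parallel cytotoxicity read: KeratinoSens HaCaT cells, compound treatment 23 h, viability by CellTiter-Fluor fluorescence 1 h post-reagent.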

[2] = Nuclear factor erythroid 2-related factor 2/antioxidant responsive element (Nrf2/ARE) small molecule agonists: luciferase reporter gene qHTS assay in human keratinocytes (AID 1919969); further: nearly all actives have a fitted effect of over 35% in size
[3] = target: Gonadotropin-releasing hormone receptor (Homo sapiens) (UniProt P30968); test: Human gonadotropin-releasing hormone receptor (GnRHR) small molecule agonists, calcium flux assay in GnRHR-HEK293 cells (AID 1920063); further: nearly all actives have a fitted effect of over 35% in size
Outline: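 Calcium flux, agonist mode, human GnRHR stably integrated in HEK293; dye 1 h at 37 C before compound; Ex/Em=480/540 kinetic read, 3 min; 15 concentrations, triplicate.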

[4] = target: KiSS-1 receptor (Homo sapiens) (UniProt Q969F8); test: Human kisspeptin (KISS1R) small molecule agonists, calcium flux assay in KISS1R-HEK293 cells (AID 1920064; active means well fitted curve in the direction sought with a large enough effect in the repeat runs; an effect the other way counts as inactive or inconclusive)
Outline: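 Triplicate 15-concentration series were applied to dye-loaded human KISS1R HEK293 cells, and agonist-evoked calcium fluorescence was captured for 3 min.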

[5] = G protein-coupled receptor (GPCR) small molecule agonists, calcium flux assay: HEK293 wild type cell line counter screen (AID 1920065)
Outline: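 Non-specific calcium responders were flagged by adding DMSO-dissolved compounds to dye-loaded cells and reading 480/540 nm fluorescence each second for 3 min; ATP served as positive control.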

[6] = p53 small molecule agonists, cell-based qHTS assay with human liver microsomes (AID 1963577);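 further: p53 response element beta-lactamase reporter cells with liver microsomes plus NADPH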
Outline: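 16 h, 37 C exposure of p53RE-bla cells to compounds with human liver microsomes and NADPH (0.5 mg/mL final each); detection via LiveBLAzer mixture, 2 h dark at room temperature.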

[7] = p53 small molecule agonists, cell-based qHTS assay with rat liver microsomes (AID 1963578)
Outline: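 With rat liver microsomes and NADPH present (0.5 mg/mL final each), p53RE-bla cells are treated with compound for 16 h at 37 C. LiveBLAzer detection mixture is then applied for 2 h at room temperature in the dark.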

[8] = p53 small molecule agonists, cell-based qHTS assay with human liver microsomes: qHTS cell viability counter screen (AID 1963579); further: nearly all actives have a fitted effect of over 45% in size
Outline: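 In this multiplexed counter screen, the reporter plates were subsequently treated with CellTiter-Glo so that cell viability, reflected by luminescence, could be recorded for p53RE-bla cells dosed 16 h with compounds under microsomal activation (HLM and NADPH).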

[9] = p53 small molecule agonists, cell-based qHTS assay with rat liver microsomes: qHTS cell viability counter screen (AID 1963580); further: nearly all actives have a fitted effect of over 45% in size; further: potency means the concentration at half of the fitted maximal effect
Outline: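 Luminescent ATP readout (CellTiter-Glo, 30 min at room temperature) reports viability of p53RE-bla HCT-116 cells after 16 h at 37 C with test compounds under metabolic activation by rat liver microsomes and NADPH at 0.5 mg/mL final each.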

[10] = target: 5-hydroxytryptamine receptor 2A (Homo sapiens) (UniProt P28223); test: 5-hydroxytryptamine receptor 2A (HTR2A) small molecule antagonists, cell-based qHTS assay (AID 1963586); further: nearly all actives have a fitted effect of over 45% in size
Outline: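 CHO cells stably expressing human HTR2A were plated for 18 h at 37 C, then loaded with calcium dye for 1 h. Compounds were preincubated 5 min at room temperature before DOI (4 nM solution) was added. Kinetic fluorescence was read for 3 min.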

[11] = target: Muscarinic acetylcholine receptor M1 (Homo sapiens) (UniProt P11229); test: Cholinergic receptor muscarinic 1 (CHRM1) small molecule antagonists, cell-based qHTS assay (AID 1963588); further: nearly all actives have a fitted effect of over 40% in size
Outline: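 Compounds were tested at 15 concentrations in three independent runs. Dye-loaded CHRM1-CHO cells were exposed 5 min at room temperature before stimulation by acetylcholine added at 50nM. Intracellular calcium was read kinetically on FDSS for 3 min.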

[12] = target: Muscarinic acetylcholine receptor M1 (Homo sapiens) (UniProt P11229); test: Cholinergic receptor muscarinic 1 (CHRM1) small molecule agonists, cell-based qHTS assay (AID 1963589); further: nearly all actives have a fitted effect of over 35% in size
Outline: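 qHTS, 15-point titration, 3 independent runs: compounds pin-transferred onto dye-loaded CHRM1-CHO cells (human M1), calcium fluorescence followed every second to detect agonism.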

[13] = target: Beta-2 adrenergic receptor (Homo sapiens) (UniProt P07550); test: Adrenergic beta2 receptor (ADRB2) small molecule antagonists, cell-based qHTS assay (AID 1963592); further: series mostly up to about 92 µM; nearly all actives have a fitted effect of over 50% in size
Outline: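 Assay format: CHO-ADRB2 cells, 18-20hr seeding at 37C/5% CO2, then compound plus 1nM isoproterenol agonist mix for 0.5hr RT. Homogeneous time-resolved fluorescence cAMP detection after 1hr, expressed as 665/615 nm ratio.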

[14] = target: Beta-2 adrenergic receptor (Homo sapiens) (UniProt P07550); test: Adrenergic beta2 receptor (ADRB2) small molecule agonists, cell-based qHTS assay (AID 1963593);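 further: CHO cells stably overexpressing human ADRB2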
Outline: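 CHO cells stably over-expressing ADRB2 were plated overnight at 37C, then dosed with compounds plus a stimulation mix containing 100uM IBMX and 25uM Ro-20-1724 for 0.5hr at room temperature. cAMP was measured by HTRF competition, 1hr.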

[15] = target: D(2) dopamine receptor (Homo sapiens) (UniProt P14416); test: Dopamine D2 receptor (DRD2) small molecule agonists, cell-based qHTS assay (AID 1963594); further: nearly all actives have a fitted effect of over 35% in size
Outline: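 HEK293 cells stably expressing DRD2 were cultured 24 h at 37 C, then given Ro20-1724 (0.1 mM final) and compounds for 10 min at room temperature. NKH477 (200nM) was then added for 30 min. cAMP was read by HTRF.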

[16] = target: D(2) dopamine receptor (Homo sapiens) (UniProt P14416); test: Dopamine D2 receptor (DRD2) small molecule antagonists, cell-based qHTS assay (AID 1963595; active means well fitted inhibition curve with a large enough effect in the signal ratio in the repeat runs, with a control signal flat; the % refers to the signal ratio)
Outline: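 Antagonism was scored as restored cAMP in HEK293-DRD2 cells. These cells were stimulated with 200 nM NKH477 and 12 nM quinpirole for 30 min at room temperature, in the presence of 0.1 mM Ro20-1724.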

[17] = cAMP Responsive Elements (CRE) small molecule agonists, cell-based qHTS assay (AID 1963590)
Outline: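 Quantitative HTS for CRE agonists: HEK 293T CRE-bla cells, overnight plating, 3 h compound incubation at 37 C/5% CO2, then 2 h room-temperature LiveBLAzer B/G FRET substrate loading.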

[18] = p53 small molecule agonists, cell-based qHTS assay (AID 1963582; active means well fitted activation curve with a large enough effect in the signal ratio in the repeat runs, not every such curve was filed as active; the % refers to the signal ratio)
Outline: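 Beta-lactamase reporter cells (p53RE-bla) treated with compounds for 16 h at 37 C; FRET substrate, 2 h, room temperature; fluorescence intensity.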

[19] = target: 5-hydroxytryptamine receptor 2A (Homo sapiens) (UniProt P28223); test: 5-hydroxytryptamine receptor 2A (HTR2A) small molecule agonists, cell-based qHTS assay (AID 1963587); further: nearly all actives have a fitted effect of over 30% in size
Outline: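 HTR2A-CHO cells, plated 18 h at 37 C/5% CO2, dye-loaded 1 h at 37 C; compounds in DMSO added by pin tool (agonist mode). Intracellular calcium flux read as kinetic fluorescence on FDSS over 2 min at 1 s intervals.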

[20] = cAMP Responsive Elements (CRE) small molecule antagonists, cell-based qHTS assay (AID 1963591; active means well fitted inhibition curve with a large enough effect in the signal ratio in the repeat runs, not every such curve was filed as active; the % refers to the signal ratio)
Outline: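 Fluorescence intensity from cleaved LiveBLAzer B/G substrate (2 h, room temperature) quantified CRE-bla activity in HEK 293T cells exposed 3 h to compound with 0.25 uM final NKH477.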

Measured: Potency

5-hydroxytryptamine receptor 2A (Homo sapiens), sequence (P28223 whole entry, looked up): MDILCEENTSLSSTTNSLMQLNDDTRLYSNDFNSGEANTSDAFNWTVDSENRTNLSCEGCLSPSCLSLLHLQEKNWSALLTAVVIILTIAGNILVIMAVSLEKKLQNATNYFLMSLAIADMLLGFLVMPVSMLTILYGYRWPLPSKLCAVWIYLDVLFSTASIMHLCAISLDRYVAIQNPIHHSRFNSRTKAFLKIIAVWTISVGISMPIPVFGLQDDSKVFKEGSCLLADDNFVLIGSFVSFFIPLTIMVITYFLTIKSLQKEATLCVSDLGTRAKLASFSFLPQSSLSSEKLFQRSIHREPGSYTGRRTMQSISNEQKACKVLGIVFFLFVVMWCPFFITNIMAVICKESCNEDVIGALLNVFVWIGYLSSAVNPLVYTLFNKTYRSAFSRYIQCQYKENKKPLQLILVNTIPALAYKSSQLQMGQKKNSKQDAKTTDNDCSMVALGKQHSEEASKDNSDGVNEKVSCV
Muscarinic acetylcholine receptor M1 (Homo sapiens), sequence (P11229 whole entry, looked up): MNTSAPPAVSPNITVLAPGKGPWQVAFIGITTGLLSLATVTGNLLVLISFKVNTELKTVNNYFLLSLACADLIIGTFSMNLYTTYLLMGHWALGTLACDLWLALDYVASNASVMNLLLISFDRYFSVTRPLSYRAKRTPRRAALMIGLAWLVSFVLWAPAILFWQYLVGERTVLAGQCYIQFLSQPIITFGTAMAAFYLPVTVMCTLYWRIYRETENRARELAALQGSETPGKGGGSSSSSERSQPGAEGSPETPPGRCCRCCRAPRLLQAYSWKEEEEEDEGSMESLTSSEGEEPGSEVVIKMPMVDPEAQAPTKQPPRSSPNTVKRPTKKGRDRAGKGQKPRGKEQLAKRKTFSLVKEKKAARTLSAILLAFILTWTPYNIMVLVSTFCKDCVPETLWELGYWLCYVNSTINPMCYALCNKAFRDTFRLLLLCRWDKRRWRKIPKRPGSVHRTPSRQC
Gonadotropin-releasing hormone receptor (Homo sapiens), sequence (P30968 whole entry, looked up): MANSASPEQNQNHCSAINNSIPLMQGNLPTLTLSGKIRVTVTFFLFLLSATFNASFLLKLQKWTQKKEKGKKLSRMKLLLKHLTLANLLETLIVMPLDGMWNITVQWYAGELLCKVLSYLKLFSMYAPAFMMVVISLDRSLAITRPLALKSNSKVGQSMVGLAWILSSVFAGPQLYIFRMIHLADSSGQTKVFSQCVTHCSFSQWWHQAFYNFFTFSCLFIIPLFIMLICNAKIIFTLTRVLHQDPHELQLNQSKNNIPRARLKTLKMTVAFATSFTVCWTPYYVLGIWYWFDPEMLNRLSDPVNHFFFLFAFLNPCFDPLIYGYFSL
Beta-2 adrenergic receptor (Homo sapiens), sequence (P07550 whole entry, looked up): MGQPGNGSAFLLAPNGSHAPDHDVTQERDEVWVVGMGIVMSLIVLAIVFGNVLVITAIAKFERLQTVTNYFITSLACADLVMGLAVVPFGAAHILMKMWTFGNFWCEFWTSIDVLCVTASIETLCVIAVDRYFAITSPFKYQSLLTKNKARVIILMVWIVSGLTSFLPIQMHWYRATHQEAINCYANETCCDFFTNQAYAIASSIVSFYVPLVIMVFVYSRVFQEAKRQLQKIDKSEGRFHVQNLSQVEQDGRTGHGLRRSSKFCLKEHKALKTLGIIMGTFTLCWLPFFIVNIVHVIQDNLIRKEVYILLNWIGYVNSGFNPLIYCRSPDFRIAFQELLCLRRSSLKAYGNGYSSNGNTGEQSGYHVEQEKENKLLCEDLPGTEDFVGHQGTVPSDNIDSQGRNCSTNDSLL
KiSS-1 receptor (Homo sapiens), sequence (Q969F8 whole entry, looked up): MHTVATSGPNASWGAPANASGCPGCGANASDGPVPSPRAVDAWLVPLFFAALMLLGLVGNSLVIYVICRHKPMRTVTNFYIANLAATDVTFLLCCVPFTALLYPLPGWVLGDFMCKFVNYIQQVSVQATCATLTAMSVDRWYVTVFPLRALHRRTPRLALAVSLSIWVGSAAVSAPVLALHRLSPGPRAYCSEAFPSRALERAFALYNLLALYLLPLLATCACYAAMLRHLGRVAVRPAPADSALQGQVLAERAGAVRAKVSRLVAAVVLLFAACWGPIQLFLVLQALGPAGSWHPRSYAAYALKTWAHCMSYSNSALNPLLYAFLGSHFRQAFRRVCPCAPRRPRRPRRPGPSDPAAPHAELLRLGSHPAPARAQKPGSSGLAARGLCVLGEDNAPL
D(2) dopamine receptor (Homo sapiens), sequence (P14416 whole entry, looked up): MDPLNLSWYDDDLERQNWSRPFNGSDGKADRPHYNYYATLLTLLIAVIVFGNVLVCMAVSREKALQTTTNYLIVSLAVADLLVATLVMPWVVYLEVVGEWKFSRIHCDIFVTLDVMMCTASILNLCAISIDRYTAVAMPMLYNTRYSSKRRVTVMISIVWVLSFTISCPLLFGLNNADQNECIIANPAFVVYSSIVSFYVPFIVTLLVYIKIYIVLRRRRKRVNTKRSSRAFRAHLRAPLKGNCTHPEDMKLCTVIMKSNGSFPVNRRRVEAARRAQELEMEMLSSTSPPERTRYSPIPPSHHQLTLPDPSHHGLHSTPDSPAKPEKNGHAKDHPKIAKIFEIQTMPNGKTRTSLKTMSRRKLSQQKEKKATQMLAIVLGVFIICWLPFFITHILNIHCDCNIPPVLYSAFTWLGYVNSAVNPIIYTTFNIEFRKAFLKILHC

CC(C(=O)O)c1ccc(C(=O)c2ccccc2)s1 (stereo unspecified)
not listed: [17] | [18] | [19] | [20]
inactive: all other assays above

CN(Cc1cc(Br)cc(Br)c1N)C1CCCCC1
active: [1] 16.8 µM
not listed: [10] | [11] | [12] | [13] | [18] | [19] | [20]
inactive: all other assays above

CCCCCCCCCCCCCCCCCC#N
active: [9] 1.65 µM
not listed: [14]
inactive: all other assays above

O=C(c1ccccc1)c1ccc2n1CCC2C(=O)O (stereo unspecified)
not listed: [10] | [11] | [12] | [14] | [17] | [18] | [19] | [20]
inactive: all other assays above

COCCOCCOCCOC
not listed: [14]
inactive: all other assays above

O=C1CCCCCCCCCCCCCC1
not listed: [14]
inactive: all other assays above

CCOC(=O)/C=C/C(=O)OCC
not listed: [14]
inactive: all other assays above

CCc1nccnc1C
not listed: [14]
inactive: all other assays above
